Source: PubChem BioAssay
Activity calls are given as the source filed them.

Key:
[1] = test system: Wnt5a (protein binding on small-molecule microarray); assay: small molecules binding Wnt5a protein – biophysical, small-molecule microarray, 635/667 nm fluorescence, primary screen (AID 1142); details: 635 nm fluorescence, higher = more signal;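 further: fluorescence read at 667 nm with signal to noise per printed feature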
[2] = ATP-based viability of Huh7 replicon cells – cell-based, CellTiter-Glo luminescence, basal, 48 h, cytotoxicity control for HCV replication inhibitor project, primary screen (AID 1143); details: higher = more signal, called active from +8 up or from −8 down;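 further: Huh7 hepatoma cells carrying a hepatitis C replication reporter with no stimulus; test concentration not given here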
[3] = basal CRE-LacZ reporter activity in PC12 – cell-based, unstimulated, primary screen (AID 1145); details: no forskolin, luminescence, 4.5 h, higher = more signal, called active from +8 up or from −8 down
[4] = forskolin-driven CRE-LacZ activity in PC12 – cell-based, CRE-LacZ reporter, forskolin-stimulated, primary screen (AID 1146); details: luminescence, 4.5 h, higher = more signal, called active from +8 up or from −8 down;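 further: PC12 cells with 6xCRE LacZ reporter stimulated by forskolin 10 µM; beta-galactosidase reporter signal reflecting CREB driven transcription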
[5] = target: Streptavidin (Streptomyces avidinii) (UniProt P22629); assay: compounds binding control protein streptavidin – biophysical, small-molecule microarray, 635/667 nm fluorescence, artefact control for SMM compound annotation, primary screen (AID 1147); details: higher = more signal;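 further: signal reflects streptavidin binding to arrayed compounds as a control protein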
[6] = probe aInhba binding on compound microarray – biochemical, small-molecule microarray, 635/667 nm fluorescence, primary screen (AID 1148); details: higher = more signal;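 further: score merges 667nm spot fluorescence with signal-to-noise for antibody binding to printed compounds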
Torsin-1A (Homo sapiens) [7] = target: Torsin-1A (Homo sapiens) (UniProt O14656); assay: TOR1A wild-type binding on microarray – cell lysate, small-molecule microarray, lysate, 635/667 nm, primary screen (AID 1149); details: COS7 hTOR1A-WT lysate, 635 nm fluorescence, higher = more signal
Torsin-1A (Homo sapiens) [8] = target: Torsin-1A (Homo sapiens) (UniProt O14656); assay: torsin A mutant lysate binding on microarrays – cell lysate, small-molecule microarray, COS7 lysate, 635/667 nm fluorescence, primary screen (AID 1150); details: COS7 hTOR1A mutant lysate, 635 nm fluorescence, higher = more signal;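 further: score pools 667 nm emission and signal to noise measuring lysate protein binding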
[9] = test system: Sonic hedgehog protein (Shh); assay: Sonic hedgehog microarray binding compounds – biochemical, small-molecule microarray, 635/667 nm fluorescence, primary screen (AID 1151); details: 635 nm fluorescence, higher = more signal;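 further: Shh protein binding to compounds spotted on small-molecule microarray slides; score combines spot fluorescence intensity with signal-to-noise across triplicate slides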
[10] = optical density shifts of acrAB sulA E. coli – strain DRC41, OD650, 48 h, E. coli filamentation inducer project, primary screen (AID 1152); details: higher = more signal, called active from +8 up or from −8 down;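 further: E. coli MC1000 strain DRC41 lacking acrAB efflux pump and sulA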
[11] = probe aLefty1 binding on compound microarray – biochemical, small-molecule microarray, 635/667 nm fluorescence, primary screen (AID 1153); details: higher = more signal;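 further: score merges spot fluorescence with signal-to-noise ratio from the scanned slide images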
[12] = plasmodial surface anion channel blockers, osmotic lysis – cell-based, P. falciparum Indochina, OD700, 1 h, primary screen (AID 1154); details: P. falciparum Indochina infected RBC osmotic lysis, higher = more signal, called active from +8 up or from −8 down
[13] = plasmodial surface anion channel blockers, osmotic lysis – cell-based, P. falciparum Indochina, OD700, 2 h, primary screen (AID 1155);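 further: lysis reports solute entry through the parasite surface anion channel PSAC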; details: P. falciparum Indochina infected erythrocytes, higher = more signal, called active from +8 up or from −8 down
[14] = changes in parasitized red cell lysis, either direction – P. falciparum Indochina, OD700, 3 h, PSAC antagonist project, primary screen (AID 1156); details: P. falciparum-infected erythrocytes, osmotic lysis, higher = more signal, called active from +8 up or from −8 down
[15] = plasmodial surface anion channel blockers, osmotic lysis – cell-based, P. falciparum Indochina, OD700, 18 h, primary screen (AID 1157); details: P. falciparum Indochina infected erythrocytes, osmotic lysis OD700, 18 h; higher = more signal, called active from +8 up or from −8 down
[16] = S6 kinase pathway phospho-S6 level changes – cell-based, A549, cytoblot, luminescence, serum-stimulated, primary screen (AID 1158); details: 5 h, higher = more signal;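 further: serum-stimulated A549 lung adenocarcinoma cells; signal is phosphorylated S6 detected by cytoblot immunostaining with HRP secondary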
[17] = target: NADPH oxidase 2 (Homo sapiens) (UniProt P04839); assay: compounds shifting NOX2 Amplex Red fluorescence – cell-based, HEK293-NOX2, PMA-stimulated, NOX inhibitor project, primary screen (AID 1159); details: 45 min, higher = more signal, called active from +8 up or from −8 down; further: test concentration not given here
[18] = target: NADPH oxidase 4 (Homo sapiens) (UniProt Q9NPH5); assay: compounds shifting NOX4 Amplex Red fluorescence – cell-based, HEK293-NOX4, tetracycline-induced, NOX inhibitor project, primary screen (AID 1160); details: HEK293-NOX4, Amplex Red H2O2 fluorescence, 45 min; higher = more signal, called active from +8 up or from −8 down
[19] = target: NADPH oxidase 5 (Homo sapiens) (UniProt Q96PH1); assay: compounds shifting NOX5 Amplex Red fluorescence – cell-based, HEK293-NOX5, NOX inhibitor project, primary screen (AID 1161); details: HEK293-NOX5, ionomycin, 45 min, higher = more signal
[20] = compound effects on lung adenocarcinoma cell viability – A549, calcein-AM fluorescence, 48 h, basal, profiling panel (AID 1162); details: higher = more signal; further: test concentration not given here

Sequence of NADPH oxidase 2 (Homo sapiens) (P04839 whole entry, looked up): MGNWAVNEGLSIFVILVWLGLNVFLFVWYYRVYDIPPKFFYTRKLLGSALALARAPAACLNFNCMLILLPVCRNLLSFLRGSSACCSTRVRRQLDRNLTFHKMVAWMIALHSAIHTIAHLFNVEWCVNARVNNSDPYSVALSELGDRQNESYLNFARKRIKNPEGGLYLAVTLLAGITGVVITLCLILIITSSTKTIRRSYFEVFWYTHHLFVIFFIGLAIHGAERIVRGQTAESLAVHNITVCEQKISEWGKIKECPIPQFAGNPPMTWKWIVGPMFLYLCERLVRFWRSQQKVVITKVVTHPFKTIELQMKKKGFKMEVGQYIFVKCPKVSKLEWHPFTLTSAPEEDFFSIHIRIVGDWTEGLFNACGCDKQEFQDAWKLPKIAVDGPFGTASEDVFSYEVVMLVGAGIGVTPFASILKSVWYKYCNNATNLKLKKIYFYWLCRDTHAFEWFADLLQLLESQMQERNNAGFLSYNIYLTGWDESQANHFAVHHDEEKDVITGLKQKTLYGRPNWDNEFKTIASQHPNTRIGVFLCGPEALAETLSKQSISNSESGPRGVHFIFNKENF
Sequence of Torsin-1A (Homo sapiens) (O14656 whole entry, looked up): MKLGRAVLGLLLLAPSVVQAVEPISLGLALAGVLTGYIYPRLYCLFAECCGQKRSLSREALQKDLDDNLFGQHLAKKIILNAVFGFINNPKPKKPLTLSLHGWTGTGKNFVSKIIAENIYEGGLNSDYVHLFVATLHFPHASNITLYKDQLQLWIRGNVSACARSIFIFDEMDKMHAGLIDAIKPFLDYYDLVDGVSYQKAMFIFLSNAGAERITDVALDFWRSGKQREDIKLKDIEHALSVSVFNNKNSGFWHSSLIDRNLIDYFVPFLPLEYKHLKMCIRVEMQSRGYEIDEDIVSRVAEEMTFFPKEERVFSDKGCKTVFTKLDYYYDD
Sequence of Streptavidin (Streptomyces avidinii) (P22629 whole entry, looked up): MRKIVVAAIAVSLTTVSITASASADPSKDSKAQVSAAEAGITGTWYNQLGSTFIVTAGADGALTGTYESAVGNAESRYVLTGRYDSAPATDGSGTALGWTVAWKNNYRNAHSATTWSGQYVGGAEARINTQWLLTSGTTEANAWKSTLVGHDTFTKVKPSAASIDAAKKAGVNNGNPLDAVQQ
Sequence of NADPH oxidase 5 (Homo sapiens) (Q96PH1 whole entry, looked up): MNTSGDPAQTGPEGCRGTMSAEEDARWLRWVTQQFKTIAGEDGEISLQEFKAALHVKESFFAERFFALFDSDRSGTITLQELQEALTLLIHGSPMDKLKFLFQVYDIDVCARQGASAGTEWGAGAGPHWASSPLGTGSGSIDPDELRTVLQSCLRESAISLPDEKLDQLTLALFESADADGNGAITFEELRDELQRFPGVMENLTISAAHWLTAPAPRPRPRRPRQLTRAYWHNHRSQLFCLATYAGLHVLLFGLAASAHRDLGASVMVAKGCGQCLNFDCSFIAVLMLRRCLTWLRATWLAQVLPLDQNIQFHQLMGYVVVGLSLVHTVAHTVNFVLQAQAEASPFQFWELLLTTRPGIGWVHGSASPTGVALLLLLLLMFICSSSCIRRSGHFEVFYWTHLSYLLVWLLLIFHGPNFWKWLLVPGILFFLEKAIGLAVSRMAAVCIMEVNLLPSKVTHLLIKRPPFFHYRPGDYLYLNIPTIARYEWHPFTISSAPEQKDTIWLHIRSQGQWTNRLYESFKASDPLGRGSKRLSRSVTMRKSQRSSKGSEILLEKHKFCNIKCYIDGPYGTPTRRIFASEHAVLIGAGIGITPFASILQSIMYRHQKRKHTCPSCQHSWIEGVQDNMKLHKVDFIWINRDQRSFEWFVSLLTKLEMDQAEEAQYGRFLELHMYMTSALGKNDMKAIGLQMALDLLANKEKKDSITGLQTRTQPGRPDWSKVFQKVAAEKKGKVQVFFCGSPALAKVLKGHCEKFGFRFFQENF
Sequence of NADPH oxidase 4 (Homo sapiens) (Q9NPH5 whole entry, looked up): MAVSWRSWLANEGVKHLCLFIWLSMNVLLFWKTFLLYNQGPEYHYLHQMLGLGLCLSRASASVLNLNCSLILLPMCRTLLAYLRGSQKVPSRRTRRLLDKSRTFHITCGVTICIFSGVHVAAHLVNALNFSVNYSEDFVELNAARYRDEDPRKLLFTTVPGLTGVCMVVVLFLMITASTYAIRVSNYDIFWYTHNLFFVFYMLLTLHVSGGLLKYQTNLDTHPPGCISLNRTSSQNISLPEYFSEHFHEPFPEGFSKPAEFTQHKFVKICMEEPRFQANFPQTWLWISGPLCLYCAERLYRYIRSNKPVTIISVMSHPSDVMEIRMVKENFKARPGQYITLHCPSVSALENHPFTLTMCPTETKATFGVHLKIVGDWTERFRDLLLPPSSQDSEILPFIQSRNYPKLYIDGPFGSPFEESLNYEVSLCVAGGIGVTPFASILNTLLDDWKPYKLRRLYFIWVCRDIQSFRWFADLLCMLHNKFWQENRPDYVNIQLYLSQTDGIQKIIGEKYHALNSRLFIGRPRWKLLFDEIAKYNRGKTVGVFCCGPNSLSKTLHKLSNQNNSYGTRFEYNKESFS

| SMILES | composite z-score [1] | z-score [2] | z-score [3] | z-score [4] | composite z-score [5] | composite z-score [6] | composite z-score (Torsin-1A (Homo sapiens) [7]) | composite z-score (Torsin-1A (Homo sapiens) [8]) | composite z-score [9] | z-score [10] | composite z-score [11] | z-score [12] | z-score [13] | z-score [14] | z-score [15] | z-score [16] | z-score [17] | z-score [18] | z-score [19] | z-score [20] |
| --- | --- | --- | --- | --- | --- | --- | --- | --- | --- | --- | --- | --- | --- | --- | --- | --- | --- | --- | --- | --- |
| NC(=O)NCC#Cc1ccc2c(c1)[C@]1(C(=O)N2)[C@H](c2ccc(OCCO)cc2)N2[C@H](c3ccccc3)[C@H](c3ccccc3)OC(=O)[C@H]2[C@@H]1C(=O)Nc1nc2ccccc2s1 | 0.151 | -0.0246 (inactive) | -0.0246 (inactive) | 0.625 (inactive) | 0.453 | 0.0253 | -0.033 | 0.254 | 0.0186 | 2 (inactive) | 0.122 | 2.5 (inactive) | 2.06 (inactive) | 1.53 (inactive) | 1.33 (inactive) | -0.199 | 1.43 (inactive) | 0.57 (inactive) | 1.16 | 0.0942 |
| COCCCNC(=O)[C@@]1(C)c2ccccc2C(=O)N(Cc2cc(F)cc(C(F)(F)F)c2)[C@H]1c1ccc(CO)cc1 | -0.0509 | -0.914 (inactive) | -0.0512 (inactive) | -0.883 (inactive) | -0.624 | -0.38 | 0.891 | -0.439 | -1.16 | 1.7 (inactive) | -0.279 | 1.13 (inactive) | 0.459 (inactive) | 0.0539 (inactive) | 0.0567 (inactive) | 0.0396 | 0.184 (inactive) | -1.4 (inactive) | 0.42 | -0.0292 |
| COCCCNC(=O)[C@@]1(Cc2ccccc2)N=C(c2ccc(OCCCO)cc2)O[C@H]1c1ccccc1N=[N+]=[N-] | 0.834 | -4.48 (inactive) | 1.74 (inactive) | -1.74 (inactive) | 0.356 | 0.49 | 0.544 | 0.449 | 0.475 | 1.78 (inactive) | 0.826 | 29.6 (active) | 27.1 (active) | 3.66 (inactive) | 1.92 (inactive) | 0.98 | -0.14 (inactive) | 0.523 (inactive) | -1.57 | -0.622 |
| COc1ccc(CCNC(=O)[C@@]2(Sc3ccc(C)cc3)CC(=O)N(Cc3ccccc3)[C@@H]2c2ccc(CO)cc2I)cc1 | -0.221 | -1.9 (inactive) | 1.13 (inactive) | 1.72 (inactive) | -0.225 | -0.24 | 0.272 | 0.192 | -0.631 | 1.15 (inactive) | -0.321 | 12.6 (active) | 1.57 (inactive) | 0.0585 (inactive) | 0.572 (inactive) | -0.262 | 1.82 (inactive) | -1.14 (inactive) | 1.78 | 0.648 |
| CCN(CC)c1ccc(N2CC=CC34O[C@@H]5C=CCOC(=O)[C@@H]5[C@H]3C(=O)N(C(C)CO)[C@@H]4C2=O)cc1 (stereo not given in full) | -0.701 | -0.269 (inactive) | 0.195 (inactive) | 0.188 (inactive) | -1.27 | -0.123 | -1.08 | -0.641 | -0.903 | 1.55 (inactive) | 0.121 | 0.0295 (inactive) | 0.447 (inactive) | 0.976 (inactive) | 0.255 (inactive) | -0.153 | 0.126 (inactive) | 0.197 (inactive) | 0.871 | 0.271 |
| COCCOC(=O)N1C(=O)[C@@]2(c3cc(C#CC4(O)CCCCCC4)ccc31)[C@H](C(=O)NC[C@H](O)c1ccccc1)[C@H]1C(=O)O[C@H](c3ccccc3)[C@H](c3ccccc3)N1[C@@H]2c1ccccc1OCCO | 0.393 | -5.32 (inactive) | -0.203 (inactive) | -0.464 (inactive) | 0.637 | 0.0393 | 0.821 | 0.709 | 1.9 | 1.5 (inactive) | 0.223 | 2.13 (inactive) | 1.55 (inactive) | -0.535 (inactive) | 0.922 (inactive) | 0.632 | 1.82 (inactive) | -0.729 (inactive) | 0.85 | 0.463 |
| CO[C@H]1O[C@H](CO)[C@@H](OC(=O)Nc2ccccc2)[C@H](OC(=O)Nc2ccc3c(c2)OCO3)[C@H]1OC(=O)Nc1ccc2c(c1)OCO2 | 0.229 | -3.58 (inactive) | 0.754 (inactive) | -2.46 (inactive) | 0.142 | -0.018 | 0.505 | 0.781 | 0.739 | 2.12 (inactive) | 0.57 | 4.45 (inactive) | -0.359 (inactive) | 0.0835 (inactive) | -1.81 (inactive) | 1.21 | -3.84 (inactive) | -3.08 (inactive) | -2.05 | 0.275 |
| C=C(COC)C(=O)CC[C@@H](OC(=O)c1ccccc1-c1ccccc1C(=O)O)c1cccc(OCCO)c1 | 0.0174 | 0.483 (inactive) | 2.37 (inactive) | 0.0416 (inactive) | -0.52 | -0.128 | 0.785 | 0.455 | 0.404 | 0.908 (inactive) | -0.144 | 8.07 (active) | 1.28 (inactive) | 1.28 (inactive) | 0.236 (inactive) | -0.178 | 3.24 (inactive) | 1.34 (inactive) | -0.986 | 0.467 |
| C#CCN1C(C(=O)OCC)OC[C@H]1c1ccccc1 (stereo not given in full) | 0.0718 | -2.25 (inactive) | 1.12 (inactive) | -0.678 (inactive) | -0.0517 | 0.195 | 3.34 | 3.27 | 0.789 | 2.39 (inactive) | -0.0061 | 0.0429 (inactive) | -1.18 (inactive) | 0.696 (inactive) | -2.37 (inactive) | 1.01 | 0.413 (inactive) | 0.918 (inactive) | -0.727 | 0.208 |
